# Source: PubChem BioAssay (National Center for Advancing Translational Sciences (NCATS))
# Integrin act MD = integrin-mediated muscular dystrophy alleviation activation; alpha7betagal myoblasts, beta-gal FDG fluorescence, 48 h; Potency, µM (highest dose often 38.3 µM), inactives show at the highest dose activation, hits mostly activators; 350,000 compounds, 0.064% hits;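 note: 100% = response of the positive control SU9516; nearly all actives have a fitted effect of over 60% in size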
#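 alpha7betagal+/- myoblasts (passage 13, 250/well) treated 48 h at 37C with compounds at 1:260 dilution of DMSO stock. Lysed, then beta-galactosidase activity read as FDG fluorescence (ex 480/em 540) after 30 min, with pre-read for autofluorescence.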
# Mito fusion yeast = blocks mitochondrial division or promotes mitochondrial fusion | 320,000 compounds, 0.23% hits | S. cerevisiae fusion-defective mutant growth rescue, CellTiterGlo 48 h | Potency, µM (top dose mostly 46.1 µM), for the others: top-dose growth rescue (activation), most hits filed as activators; note: % of control where 0% means no effect; nearly all actives have a fitted effect of over 45% in size
#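 Luminescent cell viability in 1536-well qHTS format served as the measure of rescued growth in ts fusion-mutant S. cerevisiae cultured on non-fermentable YPEG for 48 hours at 37C.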
# VP16 counter = inhibits Gal4-VP16 luciferase reporter, ROR gamma counter-screen; 310,000 compounds, 3.5% hits; Potency, µM (highest dose often 53.6 µM), without a hit: top-dose activity, negative = inhibition, hits mostly inhibitors; Drosophila S2 Gal4-VP16 UAS-luciferase, luminescence, 20 h; AID 2546;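 note: Gal4-VP16 expression switched on by copper sulfate through the metallothionein promoter; % is set by controls: 0 for no effect and ±100 for the full control effect; nearly all actives have a fitted effect of over 50% in size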
# uPA generation = inhibitors of cell surface uPA generation; AID 540303; cell surface uPA generation assay, qHTS; Potency, µM (titrated, usually from 38.3 µM), for the others: top-dose activity change, negative = inhibition, most hits filed as inhibitors; 330,000 compounds, 0.31% hits; active = well fitted inhibition curve with a large enough effect; inconclusive = small, poorly fitted or top-dose-only effect; inactive = no such curve, though single readings can be large or run the other way; tested in mouse RAW 264.7 cells; note: % is set by controls: 0 for no effect and ±100 for the full control effect; nearly all actives have a fitted effect of over 55% in size
# Chronic BCR inh = blocks chronic active B-cell receptor signaling. 340,000 compounds, 0.05% hits. ABC-DLBCL IkBa-CBG/CBR reporter, luminescence ratio, 4 h. AID 493014. Potency, µM (series often up to 46.1 µM), for inactives: at the top dose activity change, negative = inhibition, hits mostly inhibitors; active = well fitted inhibition curve with a large enough effect in the signal ratio, with a control signal flat, not every such curve was filed as active; inconclusive = small, poorly fitted or top-dose-only effect, or effect the other way, or a change in a side signal; the % refers to the signal ratio;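 note: plate controls were basal doxycycline-induced cells for no effect and cells given 10 µM MG132 for full effect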
#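 TMD8 ABC-DLBCL cells carrying doxycycline-inducible green luciferase fused to IkappaBalpha plus unfused red luciferase were exposed to compounds (up to 46 uM) for 4 hrs at 37C. Activity came from the overlap-corrected green/red luminescence ratio.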
# RORg inh = inhibitors of mouse ROR gamma transcriptional activity; P51450; Drosophila S2 Gal4-RORgamma UAS-luciferase reporter, 20 h; Potency, µM (series often up to 53.6 µM), without a hit: at the highest dose activity change, negative = inhibition, most hits filed as inhibitors; 310,000 compounds, 5.4% hits; AID 2551; note: % is set by controls: 0 for no effect and ±100 for the full control effect; nearly all actives have a fitted effect of over 60% in size
# Target sequence (P51450 whole entry, looked up, the tested form may be a part): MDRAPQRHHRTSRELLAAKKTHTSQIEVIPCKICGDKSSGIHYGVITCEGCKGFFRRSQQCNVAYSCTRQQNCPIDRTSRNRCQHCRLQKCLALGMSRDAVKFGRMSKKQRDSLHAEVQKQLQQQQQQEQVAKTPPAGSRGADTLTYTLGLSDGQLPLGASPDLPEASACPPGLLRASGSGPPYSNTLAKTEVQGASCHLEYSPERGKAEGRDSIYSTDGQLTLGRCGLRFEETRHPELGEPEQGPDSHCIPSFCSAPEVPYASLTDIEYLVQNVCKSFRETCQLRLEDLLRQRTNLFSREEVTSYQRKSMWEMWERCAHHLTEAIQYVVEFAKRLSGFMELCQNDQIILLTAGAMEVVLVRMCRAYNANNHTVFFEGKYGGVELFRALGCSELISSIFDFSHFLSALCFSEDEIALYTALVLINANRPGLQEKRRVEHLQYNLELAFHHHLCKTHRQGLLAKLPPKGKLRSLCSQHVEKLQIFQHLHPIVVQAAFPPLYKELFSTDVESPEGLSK
#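 Stable Schneider cell line, Gal4 DNA-binding domain fused to ROR gamma, UAS-luciferase. Cmpd 1 hr RT → CuSO4 700 uM final → 20 hr RT → luciferase reagent 10 min → luminescence.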
# Numbers without * were called inactive; ? = inconclusive; . = no result given; [ ] = dose if it differs, or a comment. Shown are actives, neighbours in structure and some others; about 5.5% of the full set was active somewhere. Unless noted, calls come from the whole dose curve; as a rule, active = well fitted curve in the direction sought with a large enough effect; inconclusive = small, poorly fitted or top-dose-only effect, or another doubt; inactive = no such curve, though single readings can be large; an effect the other way counts as inactive or inconclusive. Potency is the fitted concentration of half-maximal effect.
SMILES,Integrin act MD,Mito fusion yeast,VP16 counter,uPA generation,Chronic BCR inh,RORg inh
Cc1ccccc1NC(=S)NC(=O)c1cncc(Br)c1,-20%,0%,?,2%,-1%,?
COc1ccc(CCN2CC(C(=O)NCCN3CCCC3=O)CCC2=O)cc1 (stereo not given),21%,-5%,-8%,-2%,0%,-20%
O=c1oc2ccc(Cl)cc2nc1/C=C(\O)c1cccs1,-12%,-6%,11µM*,-8%,?,8.9µM*
CCc1nc(NC(C)(C)C)c2cnn(-c3ccccc3)c2n1,-13%,-20%,-3%,-5%,?,-16%
O=C(O)c1ccc(C2CCCCC2)cn1,-8%,-8%,?,-1%,7%,7.9µM*
CCCC1NC(=O)c2cccnc2-n2c1nc1ccc(Cl)cc1c2=O (stereo not given),-18%,.,.,.,.,.
CCCCOc1ccc(/C=N/NC(=S)Nc2cccc(C)c2C)cc1,11%,-2%,3.2µM*,.,-36%,1.8µM*
CCOc1ccc(NC(=S)Nc2ccc(C)c([N+](=O)[O-])c2)cc1,-13%,0%,?,.,-15%,14µM*
Cc1ccc(S(=O)(=O)N(C(=O)c2ccncc2)c2ccc3oc4c(c3c2)CCCC4)cc1[N+](=O)[O-],-8%,18µM*,1%,-1%,1%,22%
O=C(NC(=S)NCc1ccc(Cl)cc1)c1ccco1,-17%,.,.,1%,7%,.
CCCC(c1nnnn1C1CCCC1)N1CCN(c2ccccc2F)CC1 (stereo not given),-18%,8.9µM*,3%,2%,6%,-16%
CCCCCCCc1n[nH]c(=S)n1Cc1ccccc1,1%,12%,?,7%,11%,1.3µM*
O=C(NC(=S)N1CCN(c2ccccc2)CC1)c1c(F)cccc1F,37%,4%,1.4µM*,5%,?,0.71µM*
O=C(Nc1ccccc1C(=O)NC(Cc1ccc(O)cc1)C(=O)O)c1ccccc1 (stereo not given),8%,-3%,-14%,1%,?,-14%
CCN(CC)CCNC(=O)c1ccc2c(c1)NC(=O)C(CS(=O)(=O)Cc1ccc(F)cc1Cl)N2 (stereo not given),.,-10%,.,.,3%,.
O=C(c1cc(-c2ccc(Cl)cc2)n(-c2ccc(Cl)c(Cl)c2)n1)N1CCOCC1,-29%,17%,?,5%,?,2.2µM*
CCc1ccccc1Nc1nn2c(=O)c3ccc(C(=O)NCc4cccs4)cc3nc2s1,.,6%,.,.,?,.
CC(=O)Oc1ccc(/C=C/c2nc3ccccc3c(=O)o2)cc1,37%,-3%,?,-10%,?,-43%
COc1ccc(Br)cc1CNC(=O)c1cc(=O)[nH]c2ccc(S(=O)(=O)N3CCCCC3)cc12,.,.,.,.,-2%,.
N#Cc1ccc(NC(=O)Nc2cccc(C#N)c2)cc1,11%,14%,-6%,1%,7%,26%
Cn1c(=O)cc(OCCCC(=O)N2CCCCC2)c2ccccc21,8%[7.66 µM],6%,3%,-8%,-14%,-16%
COc1ccc(/C=N/NC2=NS(=O)(=O)c3ccccc32)cc1,-28%,-6%,?,-3%,1%,?
CC1CC(C)CN(C(=O)CSc2nnc(N)s2)C1 (stereo not given),-21%,-2%,-2%,-5%,-1%,-17%
